Source: PubChem (Sanford-Burnham Center for Chemical Genomics)
ER stress death: ER stress cell death inhibition; CSM14.1 thapsigargin ER stress survival, ATP luminescence; relative survival (cellular ATP), % at 15 µg/mL (by protocol); actives 0.33% (n = 48,000); AID 1010;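 active = survival measured by cellular ATP above 50% at 15 µg/ml in the first screen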;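 also: cell death triggered by about 15 µM thapsigargin; ATP read 24 h after thapsigargin was added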
Large screens that a line does not name were inactive. The full list was thinned out, with hits kept by preference.

COc1ccccc1C(NC(=O)Cc1ccccc1)c1ccc2cccnc2c1O (stereo not given)	none
COc1ccccc1/C=N/N=C1/NC(=O)C(CC(=O)Nc2ccc(Cl)c(Cl)c2)S1 (stereo not given)	none
O=C1CC(N2CCN(c3ccccc3Cl)CC2)C(=O)N1c1cccc(Cl)c1 (stereo not given)	none
COc1cc(C(=O)NCCOc2ccc(C)cc2)cc(OC)c1OC	none
Cc1ccccc1CN1CCN(C(=O)C(c2ccccc2)c2ccccc2)CC1	ER stress death 97
O=C1c2ccccc2C(=O)N1N1C(=O)c2ccc(-c3nc4ccccc4o3)cc2C1=O	none
Cc1ccc(C(=O)N/C(=C/c2cccnc2)c2nc3ccccc3[nH]2)cc1	none
CC1=Nc2cc([N+](=O)[O-])ccc2NC(=O)C1	none
Oc1ccc(Br)cc1CN1CCN(Cc2cccnc2)CC1	none
Cc1ccc([N+](=O)[O-])cc1Cc1ccccc1	none
CN1C(=O)/C(=C/c2ccc3c(c2)OCO3)SC1=S	none
O=C(O)C1C2C=CC(O2)C1C(=O)N1CCN(C(c2ccccc2)c2ccccc2)CC1 (stereo not given)	none
COc1ccc(NC(=O)c2cc(-c3ccc(OC)cc3OC)nc3ccccc23)c(OC)c1	none
C(=NN1CCN(Cc2ccccc2)CC1)c1ccncc1	none
CCOC(=O)/C(C(C)=O)=C(\C=C\N(C)C)N(C)C	none
COC(=O)C1=C(C)N(C)C(C)=C(C(=O)OC)C1c1ccc(C)s1	none
C/C(=N\N=C(/N)SC1CC(=O)N(c2ccc(C(=O)O)cc2)C1=O)c1ccc(C)cc1 (stereo not given)	none
O=C1/C(=C/c2ccc(-c3ccc([N+](=O)[O-])cc3)o2)SC(=S)N1Cc1ccco1	ER stress death 56.5
O=C1CC(=O)NC(SCC(=O)Nc2nc3ccccc3s2)=N1	none
COCCNC(=O)/C(=C/c1ccc(C(C)C)cc1)NC(=O)c1ccccc1	none
O=C1CCCC2=C1C(c1ccc(F)cc1)Nc1ccc(C(=O)c3ccccc3)cc1N2 (stereo not given)	none
COc1ccc(C2CC(=O)C3=C(C2)Nc2ccccc2NC3c2ccc(C)cc2)cc1 (stereo not given)	none
COc1ccc(C2CC(=O)C3=C(C2)Nc2ccccc2NC3c2ccc(O)cc2)cc1 (stereo not given)	none
COc1ccc(-c2nc(-c3ccc(O)cc3)[nH]c2-c2ccc(OC)cc2)cc1	none
COc1ccc(N2C(=O)c3ccccc3NC2c2ccc(OC)c(Cn3nc(C)c([N+](=O)[O-])c3C)c2)cc1 (stereo not given)	none
COc1ccc(/C=C2\CCc3cc(OC)ccc3C2=O)cc1	none
CC1(c2ccccc2)CC(C)(C)N(C(N)=O)c2ccccc21 (stereo not given)	none
Cc1ccsc1/C=C(/C#N)c1nc(-c2ccc(-c3ccccc3)cc2)cs1	none
CS(=O)(=O)N(Cc1ccc(C(=O)NCc2ccc(Cl)cc2Cl)cc1)c1ccccc1	none
COc1ccc(C2CC(=O)C3=C(C2)Nc2ccccc2NC3c2ccc(OCc3ccccc3)cc2)cc1 (stereo not given)	ER stress death 94
Cc1ccccc1CN1CCN(C(=O)c2cccc(Cl)c2)CC1	none
COc1ccc(-c2nc3ccccc3c(C(=O)Nc3ccc(C)cc3)c2C)cc1	none
Cc1c(N2C(=O)/C(=C/c3ccc(F)cc3)SC2=S)c(=O)n(-c2ccccc2)n1C	none
CCOC(=O)C1CCc2oc3ccc(O)cc3c2C1=O (stereo not given)	none
CC(=O)n1cnc(-c2ccc(N)c([N+](=O)[O-])c2)c1	none
Cc1ccc(C2(c3ccc(C)cc3)CC2C(=O)Nc2ccccc2)cc1 (stereo not given)	none
NC(=O)c1ccccc1N=Cc1cccc([N+](=O)[O-])c1	none
COc1ccc(C2CC(=O)C3=C(C2)Nc2ccccc2NC3c2cccc(Br)c2)cc1OC (stereo not given)	ER stress death 122.2
O=C1NC(=O)N(c2ccc(Cl)cc2)C(=O)/C1=C\C=C\c1ccco1	ER stress death 54.4
Cc1c(Cl)cccc1-n1ncnc1-c1ccccc1Cl	none
Cc1ccccc1C(=O)NNC(=O)c1ccco1	none
COc1ccc(-c2nc(-c3cc(OC)c(OC)cc3OC)[nH]c2-c2ccc(OC)cc2)cc1	ER stress death 116
O=C1CC(c2ccccc2)CC2=C1C(c1ccco1)Nc1ccccc1N2 (stereo not given)	none
O=[N+]([O-])c1cccc(Nc2ncnc3ccccc23)c1	none
CCN1C(=O)/C(=C\c2ccc(-c3ccc([N+](=O)[O-])cc3)o2)SC1=S	none
COc1ccc(C2CC(=O)C3=C(C2)Nc2ccccc2NC3c2ccc(OC(C)=O)c(OC)c2)cc1OC (stereo not given)	none
O=C1CC(c2ccccc2)CC2=C1C(c1cccnc1)Nc1ccc(C(=O)c3ccccc3)cc1N2 (stereo not given)	ER stress death 102.4
CCOC(=O)C1=C(C)N=c2s/c(=C\c3ccc(N4CCOCC4)o3)c(=O)n2C1c1ccc(SC)cc1 (stereo not given)	none
CCC1(C)CC(CCNCc2ccc(OC)c(OC)c2)(c2ccc(F)cc2)CCO1 (stereo not given)	none
Cc1ccccc1C(=O)NNC(=O)C(C)C	none
COc1ccc(C2Nc3ccccc3NC3=C2C(=O)CC(c2ccc(OC)c(OC)c2)C3)cc1 (stereo not given)	none
CCOC(=O)c1c(C)nc(C)c(C(=O)OCC)c1-c1cccc(NC(=O)c2ccc(F)cc2)c1	ER stress death 115.2
CCCC(=O)NNC(=O)c1ccccc1C	ER stress death 64.8
COc1cc2c(cc1OC)C(=C(Cl)Cl)NC(C)(C)C2	none
O=C(Nc1ccc(Cl)c(Cl)c1)c1cc2n(n1)C(C(F)(F)F)CC(c1ccccc1)N2 (stereo not given)	none
COc1ccc(NC(=O)CCN2C(=O)/C(=C\c3ccc(C)cc3)SC2=S)cc1	ER stress death 51
COc1cccc(C(=O)Nc2ccc(-c3nc4cc(C)ccc4o3)c(O)c2)c1	none
CCC(Oc1ccccc1)C(=O)Nc1cccc(F)c1 (stereo not given)	none
CC(=O)NC(c1ccc2c(c1)OCO2)c1ccc2cccnc2c1O (stereo not given)	ER stress death 77
COc1ccc(CCNC(=O)/C(=C/c2ccc(C(C)C)cc2)NC(=O)c2ccccc2)cc1OC	ER stress death 79
CC(C)NC(=O)COc1cccc(Cl)c1	none
c1cc2c(cc1C1OCC3(CO1)COC(c1ccc4c(c1)OCO4)OC3)OCO2 (stereo not given)	none
O=C(CCNC(=O)/C(=C\c1ccccc1)NC(=O)c1ccco1)OCc1ccccc1	none
COc1ccc(C2CC(=O)C3=C(C2)Nc2ccccc2NC3c2ccccc2Cl)cc1 (stereo not given)	ER stress death 101
O=C(O)CCCN1C(=O)C(=O)/C(=C(\O)c2ccc(Cl)cc2)C1c1ccc(F)cc1 (stereo not given)	none
CCOc1ccc(S(=O)(=O)N(CC(=O)Nc2ccccc2OCC)c2ccc(C)cc2)cc1	ER stress death 66
Cc1nnc(SCC(=O)N2c3ccccc3C(C)(c3ccc(Br)cc3)CC2(C)C)s1 (stereo not given)	none
CCOc1ccccc1NC(=O)CN(c1ccc(C)cc1)S(=O)(=O)c1ccc(SC)cc1	none
C=CCn1c(SCC(=O)N2c3ccccc3C(C)(c3ccccc3)CC2(C)C)nnc1-c1ccncc1 (stereo not given)	ER stress death 76.2
O=C(O)COc1ccccc1/C=N/NC(=O)/C(=C\c1ccc2c(c1)OCO2)NC(=O)c1ccccc1	none
COc1ccc(C2CC(=O)C3=C(C2)Nc2ccccc2NC3c2ccccc2C)cc1 (stereo not given)	ER stress death 99
CCN1C(=O)c2cccc3c(NC(=O)c4ccc(C(=O)c5ccccc5)cc4)ccc1c23	none
